# Reference: PubChem BioAssay
# Active and inactive are the calls of the source.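 The calls were made as follows, unless noted: active = inhibition above 20% together with a positive visual image hit; inconclusive = visual image hit but inhibition not above 20%; inactive = no visual image hit.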
# Assays:
# [1] = inhibitors of TNFa-induced NFkB p65 translocation, primary screen, imaging, HUVEC, MLSMR starter and 10KST1 sets (AID 438); conditions: HUVEC TNFa-induced p65 nuclear translocation; cell count: measured here: nuclei count (cytotoxicity indicator), at 2.08 µM; inhibition: at 2 µM, stronger effect = higher value, 0% TNFa-plus-vehicle, 100% no-TNFa wells;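 also: compound added about 3h40 before a 20 min TNFalpha stimulation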;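 as to inhibition: signal is the nuclear over cytoplasmic p65 intensity ratio per well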
# [2] = reduction of polyQ htt aggregates in cells – imaging, exon1htt(103Q)mCFP cells, high-content imaging, primary screen (AID 483;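 active = visual image review flags a hit and inhibition of aggregation exceeds 20%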;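 also: compound exposure lasted 3 days before fixation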;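 as to nuclei count: percent of the per-plate median nuclei count of sample wells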); conditions: exon1htt(103Q)mCFP cell line, aggregate imaging, at 2 µM; inhibition of aggregation: stronger effect = higher value; nuclei count: measured here: cell count, toxicity
# [3] = endothelial E-selectin expression blockers – imaging, HUVEC, immunofluorescence, MLSMR starter and 10KST1 sets, primary screen (AID 487;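 active = visually confirmed hit in the image check and inhibition above 20%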;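 as to inhibition: signal is fraction of cell area covered by stained E-selectin grains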;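 as to nuclei count: 100% = median nuclei count of all wells on the same plate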); conditions: HUVEC TNFalpha-induced E-selectin immunofluorescence imaging, at 2 µM; inhibition: stronger effect = higher value; nuclei count: measured here: cell number, toxicity
# [4] = biological target: Voltage-gated potassium channel subunit beta-2 (Rattus norvegicus) (UniProt P62483); experiment: inhibitors of rat Kvbeta2 reductase activity – biochemical, NADPH fluorescence, primary screen (AID 622;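 active = fluorescence slope higher than the sample average by over 3 SD, cut at about -0.22 in these data, passing the limit was not always enough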;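 also: slope of raw intensity against log time taken from 70 to 1610 s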); conditions: recombinant KvBeta, 4-cyanobenzaldehyde reduction, at 10 µM, stronger effect = higher value
# Chain of Voltage-gated potassium channel subunit beta-2 (Rattus norvegicus) (P62483 whole entry, looked up): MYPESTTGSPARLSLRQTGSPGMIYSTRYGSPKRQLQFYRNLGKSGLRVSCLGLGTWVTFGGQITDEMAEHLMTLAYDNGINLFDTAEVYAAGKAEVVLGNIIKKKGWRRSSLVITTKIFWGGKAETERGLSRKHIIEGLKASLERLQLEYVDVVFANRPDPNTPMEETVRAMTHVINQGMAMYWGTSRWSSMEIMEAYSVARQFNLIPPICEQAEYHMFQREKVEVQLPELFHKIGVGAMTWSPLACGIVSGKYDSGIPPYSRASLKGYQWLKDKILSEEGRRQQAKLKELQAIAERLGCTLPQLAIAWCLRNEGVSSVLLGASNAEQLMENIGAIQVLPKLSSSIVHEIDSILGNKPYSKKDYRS
# [5] = biological target: Voltage-gated potassium channel subunit beta-2 (Rattus norvegicus) (UniProt P62483); experiment: enhancers of rat Kvbeta2 NADPH turnover – biochemical, NADPH fluorescence, primary screen (AID 623;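 active = NADPH fluorescence slope more negative than the mean of all samples by about 3 SD, 99.7% confidence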;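 also: fluorescence intensity change per second fitted from 20 to 320 s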); conditions: Recombinant KvBeta, NADPH fluorescence decrease slope, 10 min; at 10 µM; stronger effect = lower value
# [6] = biological target: Alpha-2C adrenergic receptor (Homo sapiens) (UniProt P18825); experiment: compounds altering alpha2C-coupled GIRK flux – cell-based, HEK293 alpha2C/GIRK1/2, thallium flux, primary screen (AID 624;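 active = fluorescence slope after compound addition differing from the mean of all screened samples at 99.7% confidence, in either direction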;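 also: slope of fluorescence ratio to pre-addition baseline per second over 15 to 24 s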); conditions: thallium flux BTC fluorescence, at 10 µM, actives lie on both sides
# Chain of Alpha-2C adrenergic receptor (Homo sapiens) (P18825 whole entry, looked up): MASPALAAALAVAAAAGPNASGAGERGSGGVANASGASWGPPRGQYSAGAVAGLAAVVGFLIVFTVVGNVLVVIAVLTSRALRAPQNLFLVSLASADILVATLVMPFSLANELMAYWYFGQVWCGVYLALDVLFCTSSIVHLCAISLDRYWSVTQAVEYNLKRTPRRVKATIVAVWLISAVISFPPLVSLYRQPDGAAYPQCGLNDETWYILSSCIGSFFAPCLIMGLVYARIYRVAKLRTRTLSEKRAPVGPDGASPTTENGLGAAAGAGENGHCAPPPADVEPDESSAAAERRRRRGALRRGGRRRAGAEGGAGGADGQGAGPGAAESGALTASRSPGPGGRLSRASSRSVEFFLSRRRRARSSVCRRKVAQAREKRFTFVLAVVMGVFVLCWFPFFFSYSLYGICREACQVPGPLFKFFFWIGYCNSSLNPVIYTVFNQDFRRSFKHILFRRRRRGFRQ
# [7] = blockers of RIG-like receptor reporter activation – cell-based, Sendai virus stimulus, luciferase, 10K MLSCN set, TLR/RLR signaling modifier project, primary screen (AID 602276;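 active = inhibition at or above 50% at 10 µM; inactive = inhibition below 50%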;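 also: firefly luciferase from ISG56 promoter only with Renilla not read in this screen; 0% = Sendai virus plus DMSO and 100% = medium plus DMSO without virus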); conditions: HEK293 RL24 IRF3 luciferase reporter, at 10 µM, stronger effect = higher value
# [8] = TLR3 IRF3 reporter activation blockers – cell-based, poly I:C stimulus, luciferase, 10K MLSCN set, primary screen (AID 602277;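 active = inhibition of the reporter signal at or above 50%; inactive = inhibition below 50%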); conditions: HEK293-TLR3 RL24 IRF3 luciferase reporter, at 10 µM, stronger effect = higher value
SMILES,cell count [1],inhibition [1],inhibition of aggregation [2],nuclei count [2] [%],inhibition [3],nuclei count [3] [%],fluorescence slope [4],NADPH fluorescence slope [5],slope [6],inhibition [7],inhibition [8]
CCOC(=O)CCc1c(C)nc2cc(-c3ccc(F)cc3)[nH]n2c1=O,249,-7.1% (inactive),3% (inactive),85,-8.7% (inactive),107,-0.457 (inactive),-3.9e-05 (inactive),0.00335 (inactive),-3.01% (inactive),22.2% (inactive)
O=C(NCN1CCCCC1)c1cccnc1,327,7% (inactive),-1.5% (inactive),87.9,-20% (inactive),92.8,-0.488 (inactive),-4.4e-05 (inactive),0.00701 (inactive),5.02% (inactive),35.7% (inactive)
OC(CCN1CCOCC1)(c1ccc(Cl)cc1)C1CCCCC1 (centres undefined),663,-1% (inactive),-1.2% (inactive),48.5,37.9% (inactive),120,-0.588 (inactive),-2.6e-05 (inactive),0.00224 (inactive),-9.83% (inactive),-48.9% (inactive)
CCOC(=O)c1ccc(N=c2sc(C(=O)OC)cc(=O)n2Cc2ccco2)cc1,514,-8% (inactive),-5.9% (inactive),107,0.2% (inactive),112,-0.608 (inactive),-4.8e-05 (inactive),0.00678 (inactive),-17.5% (inactive),77.4% (active)
CC1CCN(c2nc3c(c(=O)[nH]c(=O)n3C)n2CCSc2ncccn2)CC1,548,0.8% (inactive),-8.6% (inactive),83.9,-15.9% (inactive),118,-0.43 (inactive),-8.7e-05 (inactive),0.00584 (inactive),8.83% (inactive),24.8% (inactive)
O=C(OCC(=O)c1ccccc1Br)c1ccccn1,308,2.7% (inactive),-3.7% (inactive),98.4,-10.2% (inactive),95.3,-0.536 (inactive),-4.2e-05 (inactive),0.00716 (inactive),3.27% (inactive),26.5% (inactive)
O=S(=O)(c1ccccc1)c1nc(-c2ccco2)oc1NCCCN1CCOCC1,548,0% (inactive),-3% (inactive),88.3,-73.7% (inactive),124,-0.502 (inactive),1.1e-05 (inactive),0.0038 (inactive),0.535% (inactive),4.26% (inactive)
CC1CCC(C(=O)NC(C(=O)NCCN2CCC(C)CC2)C(C)C)CC1 (centres undefined),256,-3.9% (inactive),-5.5% (inactive),71.9,-24.9% (inactive),101,-0.495 (inactive),8.5e-05 (inactive),0.00683 (inactive),19.4% (inactive),25.4% (inactive)
Cc1ccc(NC(=O)CN(c2ccc3c(c2)OCO3)S(=O)(=O)c2c(C)n[nH]c2C)cc1,768,-12.5% (inactive),-29.4% (inactive),108,-39.7% (inactive),101,-0.42 (inactive),-5.2e-05 (inactive),0.00614 (inactive),6.09% (inactive),17.9% (inactive)
O=C(NCc1cccnc1)c1ccc2c(c1)OCO2,415,10.5% (inactive),-7.2% (inactive),103,4.1% (inactive),110,-0.53 (inactive),3.1e-05 (inactive),0.00534 (inactive),-28.8% (inactive),-20% (inactive)
Cc1nn(Cc2ccc(C(=O)NC3CCCCC3)o2)c(C)c1Br,463,-0.6% (inactive),24.1% (inactive),72.2,-30.6% (inactive),108,-0.395 (inactive),-3.4e-05 (inactive),0.00387 (inactive),7.39% (inactive),11.6% (inactive)
CC(=O)NC(Cc1ccc(C)cc1)C(=O)NC1CCN(C(=O)c2cnccn2)CC1 (centres undefined),740,-1% (inactive),22.2% (inactive),130,-42% (inactive),117,-0.421 (inactive),-1.5e-05 (inactive),0.00511 (inactive),13.8% (inactive),9.87% (inactive)
CC(=O)c1coc2ccc(OCC(=O)O)cc12,678,-11.2% (inactive),-4.6% (inactive),110,-42.3% (inactive),110,-0.598 (inactive),-4.1e-05 (inactive),0.00474 (inactive),6.78% (inactive),15.6% (inactive)
COc1ccc(C(=O)Nc2cccc(-c3nc4ncccc4o3)c2C)cc1OC,729,-44.9% (inactive),-4.4% (inactive),96.1,-22.4% (inactive),109,-0.562 (inactive),1.4e-05 (inactive),0.00564 (inactive),-16.3% (inactive),-34.5% (inactive)
